# Screens from PubChem BioAssay.
# The list is not random: actives were taken first. Their share in the collection is about 7.3%.
# AmpC inh no detg – blocks E. coli AmpC beta-lactamase in detergent-free assay | 330,000 tested, 0.52% active | P00811 | AID 485341 | AmpC nitrocefin hydrolysis, absorbance 480 nm, 0.0001% Triton | Potency, µM (highest dose often 57.1 µM), without a hit: at the highest dose activity change, negative = inhibition, actives largely listed as inhibitors;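 further: potency means the concentration at half of the fitted maximal effect; plate controls were no compound for no effect and no enzyme for full effect; nearly all actives have a fitted effect of over 20% in size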
# Target sequence (P00811 whole entry, looked up): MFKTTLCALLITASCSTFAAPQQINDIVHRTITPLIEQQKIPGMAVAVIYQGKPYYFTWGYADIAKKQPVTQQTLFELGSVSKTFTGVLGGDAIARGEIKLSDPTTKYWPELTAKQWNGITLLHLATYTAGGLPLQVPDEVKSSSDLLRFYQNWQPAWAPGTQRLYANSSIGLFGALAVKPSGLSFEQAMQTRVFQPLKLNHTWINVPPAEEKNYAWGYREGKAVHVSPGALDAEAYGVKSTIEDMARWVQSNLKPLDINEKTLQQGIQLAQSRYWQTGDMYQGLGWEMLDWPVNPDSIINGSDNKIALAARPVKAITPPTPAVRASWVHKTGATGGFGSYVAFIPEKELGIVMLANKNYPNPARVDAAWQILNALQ
#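 AmpC (5.3 nM in the dispensed reagent) in 20 mM phosphate pH 7.0 with 0.01% (detergent screen) or 0.0001% Triton X-100 was preincubated with compounds for 15 min at room temperature. Nitrocefin was then added from an 800 uM solution, and hydrolysis was followed at 480 nm.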
# HCMV inh – blocks human cytomegalovirus replication; HFF cells, HCMV-luciferase reporter, 72 h; stronger effect = lower value; 410,000 tested, 4.5% active; activity change, negative = inhibition, % at 57.5 µM; AID 1259415; in the data active means activity change below about -60%; inconclusive means no clear call, values can overlap the other calls; inactive means above about -39%
#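 Human foreskin fibroblasts infected with luciferase-reporter HCMV at MOI 1 PFU/cell, compounds at two doses. Luciferase measured 72 h post infection; normalized to buffer-only basal and Salinomycin (10uM) controls.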
# AmpC inh detg – inhibitors of E. coli AmpC beta-lactamase with detergent | AmpC hydrolysis of nitrocefin, absorbance 480 nm, 0.01% Triton | P00811 | Potency, µM (doses to about 114 µM), without a hit: at the top dose activity change, negative = inhibition, actives largely listed as inhibitors | 370,000 tested, 0.041% active | AID 485294;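 further: potency means the concentration at half of the fitted maximal effect; 0% = no-compound wells and -100% = no-enzyme wells; nearly all actives have a fitted effect of over 25% in size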
#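 20 mM phosphate pH 7.0 + 0.01% (detergent screen) or 0.0001% Triton X-100; 5.3 nM AmpC reagent; cpd preinc 15 min RT; nitrocefin (800 uM stock) to start; A480 q20 s × 4 min; Activity was normalised to no-enzyme and no-compound control wells.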
# FMDV inh – blocks foot and mouth disease virus. FMDV antiviral cell-based qHTS. Potency, µM (top dose mostly 57.9 µM), inactives show top-dose activity change, negative = inhibition, most hits filed as inhibitors. 410,000 tested, 1.2% active. AID 1159524; calls by dose curve; tested in HEK293T cells; further: read-out not given here; potency means the concentration at half of the fitted maximal effect; nearly all actives have a fitted effect of over 45% in size
# HCV inhibitor – blocks hepatitis C virus; Huh7.5.1 HCVcc-Cre infection, luciferase reporter, 44 h; 340,000 tested, 3.4% active; Potency, µM (top dose mostly 41.8 µM), for inactives: top-dose activity change, negative = inhibition, most hits filed as inhibitors; further: potency means the concentration at half of the fitted maximal effect
#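 Infectious HCV cell culture screen: compound-treated cells (1,000/well, pre-plated 4 h) are infected with HCVcc-Cre at roughly 0.5 moi and grown 44 h. Infection is quantified by luciferase signal after 15 min substrate incubation at room temperature.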
# * marks the source's active call; other numbers are inactive results; ? = inconclusive; . = no result shown; ! = a repeat was not active; [ ] = remark or other dose. Unless noted, the call rests on the fitted dose curve; in most records, active means well fitted curve in the direction sought with a large enough effect; inconclusive means small, poorly fitted or top-dose-only effect, or another doubt; inactive means no such curve, though single readings can be large; an effect the other way counts as inactive or inconclusive. Unless noted, on the % scale 0 is the no-effect control and ±100 the full control effect.
SMILES,AmpC inh no detg,HCMV inh,AmpC inh detg,FMDV inh,HCV inhibitor
O=C(NC(=S)Nc1ccc(-c2ccc(CO)o2)cc1)c1cccs1,10µM*,.,8%,25%,-10%
COc1ccc(CNC(C)C23CC4CC(CC(C4)C2)C3)c(OC)c1OC (stereo unspecified),25%,-61*,-4%,-21%,?
OCCN(CCO)c1nc(N2CCCCC2)c2nc(N(CCO)CCO)nc(N3CCCCC3)c2n1,93%,17,-13%,32µM*!,.
CN(CCO)C(=O)c1cn(C2CCN(Cc3ccc(C(F)(F)F)cc3)CC2)nn1,.,.,.,-1%,.
CCCCC1CCC(C(=O)N2CC(=O)Nc3ccc(C)cc3C2c2ccc(F)cc2)CC1 (stereo unspecified),.,?,-1%,-26%,.
CCCc1nc(SCC(=O)N2CCOCC2)c2c(C)c(C)sc2n1,65%,-78*,-14%,31%,1%
COc1ccc(NS(=O)(=O)c2ccc(N3CCOCC3)c(NC(=O)c3ccco3)c2)cc1,4%,-22,4%,65%,-27%
COc1ccc(NC(=O)CSCC(=O)OCc2cccc(OC)c2OC)cc1,-6%,-19,0%,-17%,15%
CCCN(CC(=O)Nc1ccccc1OC)C(=O)Cn1[nH]c(=O)c2ccccc2c1=O,-16%,-4,5%,-15%,-24%
O=C(O)c1ccc(NC(=O)c2cn(-c3ccccc3)nc2-c2ccc(Br)cc2)cc1,-41%,-64*!,1%,-1%,10%
Cc1ccc(OCC(=O)N(C)CC(=O)Nc2ccc(F)cc2)c([N+](=O)[O-])n1,-2%,-1,-12%,-1%,10%
CCC(NC(=O)CCl)c1ccc(C)cc1 (stereo unspecified),-5%,-78*,2%,?,10%
O=[N+]([O-])c1cc(S(=O)(=O)N2CCCCCC2)ccc1Cl,-31%,?,2%,-27%,11µM*
CCn1c(CN2CCCCC2)nc2cc(NC(=O)COc3ccc([N+](=O)[O-])cc3)ccc21,.,-23,-2%,?,.
Cc1cc(C)c(NC(=O)CCN2C(=O)c3ccccc3Sc3ncccc32)c(C)c1,.,-10,-3%,-13%,.
O=C(O)C(Oc1ccc2c3c(c(=O)oc2c1)CCC3)c1ccccc1 (stereo unspecified),-34%,-101*,?,-3%,4%
COc1ccc(C(=O)Nc2ccccc2C(N)=O)cc1,-7%,127,?,28%,9%
CCOC(=O)c1ncc2[nH]c3ccc(OCc4ccccc4)cc3c2c1COC,.,.,.,16µM*,.
COc1cccc(NC(=O)CN(C)C(=O)CSCC(=O)Nc2ccc(C)cc2)c1,-12%,0,1%,-3%,2%
C[C@@H](c1ccccc1)N1C[C@H]2CCCN2c2cc(Br)ccc2S1(=O)=O,-35%,-13,.,-14%,11µM*
CC1(C)N=C(N)N=C(N)N1c1ccc(CCCCc2ccccc2)cc1,.,-101*,.,3.5µM*,.
O=C(CSc1nncn1-c1ccccc1)NC1CCCC1,-7%,9,0%,-7%,-4%
CC(=O)Nc1ccc(S(=O)(=O)NC2(C(F)(F)F)C(=O)Nc3c2c(=O)[nH]c(=O)n3-c2ccc(C)cc2)cc1 (stereo unspecified),.,2,-4%,-10%,.
COc1ccccc1CNc1ncnc2c1nnn2C,.,-34,-3%,3%,.
COc1ccc(C2C(C(=O)/C=C/c3ccco3)=C(O)C(=O)N2CCN2CCOCC2)cc1 (stereo unspecified),-3%,11,?,-1%,11µM*
SMILES,AmpC inh no detg,HCMV inh,AmpC inh detg,FMDV inh,HCV inhibitor
Cc1ccccc1Oc1nc2c(C)cccn2c(=O)c1/C=C(\C#N)C(=O)NC1CCS(=O)(=O)C1 (stereo unspecified),122%,85,-4%,20µM*,-22%
Cc1cccc(NC(=O)N2CCC(C(=O)c3ccc(F)cc3)CC2)c1,-35%,-64*,-8%,24%,?
CCCn1c(NC(=O)C2CCN(S(=O)(=O)c3cccs3)CC2)nc2ccccc21,-9%,-62*,5%,?,14µM*
O=C(Nc1ccc(C(F)(F)F)cc1)c1cnc(N2CCN(c3ccccn3)CC2)c2ccccc12,-27%,37,-15%,7.1µM*,-12%
Cc1ccc(NC(=O)C2CCN(S(=O)(=O)c3ccc4c(c3)NC(=O)C(C)S4)CC2)cc1C (stereo unspecified),-50%,-62*,2%,?,?
CCOc1ccc(CCNc2ncnc3onc(-c4ccc(F)cc4)c23)cc1OCC,.,-30,-1%,?,.
COc1ccc(S(=O)(=O)Nc2ccccc2C(=O)NC2CC2)cc1NC(C)=O,-13%,31,1%,8%,1%
Cc1ccnc(NS(=O)(=O)c2ccc3ccccc3c2)n1,-17%,.,-20%,40%,11%
COCC(=O)N1CCC(Oc2ccc(C(=O)N3CCN(C)C[C@@H]3C(C)C)cc2)CC1,-36%,-16,?,-7%,16%
Cc1cc(/C=C2\SC(=S)NC2=O)c(C)n1-c1ccccc1,-43%,-1,8%,5%,2%
CCOc1ccc2nc3cc(N)ccc3c(N)c2c1,.,.,.,3%,.
COc1ccc(-c2c[n+]3c(n2-c2ccccc2)SCC3)cc1,-15%,-80*,1%,-14%,?
Nc1nnnn1/N=C/C(Br)=C/c1ccccc1,-12%,9,-11%,14µM*,10µM*
CCOC(=O)C1=C(C)N(c2ccccc2)C(=O)/C1=C\c1cccs1,-17%,-24,?,?,?
COc1ccc(NC(=O)Nc2nnc(SCC(=O)Nc3cccc(C)c3C)s2)cc1,.,-7,12%,21%,.
Cc1noc(C)c1S(=O)(=O)Nc1ccc(C(C)C)cc1,-17%,2,?,7%,-29%
CC1CCCN(c2c([N+](=O)[O-])cc(C(=O)O)cc2[N+](=O)[O-])C1 (stereo unspecified),-32%,-101*,-8%,-5%,-2%
CC(NC(=S)NCCc1ccccc1)C(c1cccs1)N1CCN(Cc2ccccc2)CC1 (stereo unspecified),-6%,-81*,?,?,7.9µM*
COc1ccccc1C(=O)Nc1nc2ccccc2[nH]1,-25%,-76*,?,1µM*,-4%
CN(C)S(=O)(=O)c1ccc(C(=O)Nc2nnc(-c3ccc4c(c3)CCCC4)o2)cc1,2.8µM*,3,?,-19%,-18%
O=C(Oc1c(-c2ccccc2)oc2ccccc2c1=O)c1ccccc1,-19%,-82*,?,21%,-30%
Cc1ccc(C(=O)c2cn(Cc3ccccc3)c3ccccc3c2=O)cc1,.,-63*,14%,-23%,.
COc1ccc(/C=N/n2c(-c3ccco3)nc3ccccc3c2=O)cc1,-17%,-38,-13%,0%,-24%
CCC(=O)NC(c1ccc(C)cc1)c1ccc2cccnc2c1O (stereo unspecified),-20%,-98*,-1%,3%,?
O=C(Nc1ccc2nc(-c3ccc(Br)o3)[nH]c2c1)c1ccco1,-40%,11,3%,-15%,-20%
COc1ccc(CNC(=O)c2ccc(N(C)S(=O)(=O)c3ccc(C)cc3)cc2)cc1,-35%,27,3%,-15%,4.5µM*
